The source of these data is PubChem BioAssay (NCI).

Some test systems named below: SN12C renal; UO-31 renal; TK-10 renal; ACHN renal; CAKI-1 renal; A498 renal; MOLT-4 leukemia; SR leukemia; CCRF-CEM leukemia.
Holding throughout (experiment): NCI-60 one-dose screen, 48 h (100 = growth as untreated, 0 = no growth, -100 = all killed)
Holding throughout (details): 10 µM

The structures appear in SMILES notation. The panel holds about 83,000 compounds, 20% with a hit somewhere; the sample as a whole holds those more often.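 Compound tested at a single concentration for 48 hours in 96-well plates; a percent growth value below 10 was scored as active.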 Unmarked numbers belong to inactive results. Activity calls are given as the source filed them.

As for `O=C(O)CN1C(=O)c2cccc3cccc(c23)C1=O`, the growth in the test with SN12C renal was 95.4%; in the test with UO-31 renal, 97.1%; with TK-10 renal it was 114%; in the test on ACHN renal, 101%; in the test on CAKI-1 renal, 89%; in the test with A498 renal, 85.9%. Moreover, the figures for the growth in the test with MOLT-4 leukemia and in the test on SR leukemia were 115% and 112%, respectively.

Consider `O=C(C[P+](c1ccccc1)(c1ccccc1)c1ccccc1)C[P+](c1ccccc1)(c1ccccc1)c1ccccc1`, for which the growth was -45.9% (active) in the test with SN12C renal; -98.2% (active) in the test on UO-31 renal; -94.1% (active) in the test with TK-10 renal; -99.4% (active) in the test with ACHN renal; -96.1% (active) in the test on CAKI-1 renal; -93.8% (active) in the test with A498 renal. The growth was -28.9% (active) with MOLT-4 leukemia and -19.6% (active) in the test with SR leukemia.

In the case of `Cc1ccc(NC(=O)Nc2nc3ccccc3s2)cc1NC(=O)Nc1nc2ccccc2s1`, the growth was 86.9% in the test with SN12C renal; 66.8% with UO-31 renal; 111% in the test with TK-10 renal; 83.7% in the test with ACHN renal; 93% in the test with A498 renal; 74.2% with CCRF-CEM leukemia. The growth in the test on MOLT-4 leukemia was 82.4%.

For `C[C@@H]1C=C2C(=O)O[C@@H]3CC[C@H](C1)[C@]23O`, the growth with SN12C renal is 81%; in the test on UO-31 renal it was 63.4%; in the test on TK-10 renal, 75.8%; with ACHN renal, 72.3%; in the test on CAKI-1 renal, 50.6%; in the test on A498 renal it was 129%. In addition, the growth in the test with MOLT-4 leukemia is 62.8%; in the test with SR leukemia it was 18.6%.

As for `O=c1oc2cc(OS(=O)(=O)c3ccccc3)ccc2c2c1CCCCC2`, the growth with SN12C renal was 61.4%; in the test with UO-31 renal it was 59.4%; in the test with TK-10 renal, 67.9%; in the test on ACHN renal, 82.2%; in the test with CAKI-1 renal, 73.9%; in the test with A498 renal, 48.9%. Besides, the results for the growth with MOLT-4 leukemia and with SR leukemia were 31.4% and 7% (active), respectively.

For `COc1cc(Cl)cc(-c2nn(-c3cccc(NC(=O)Nc4ccc(Cl)c(Cl)c4)c3)cc2-c2ccncc2)c1`, the growth in the test on SN12C renal was 15.5%; with UO-31 renal it was 0.635% (active); in the test with TK-10 renal, 19.8%; with ACHN renal, 9.65% (active); in the test with CAKI-1 renal it was 7.49% (active); in the test with A498 renal, -9.54% (active). Besides, the growth in the test on MOLT-4 leukemia was -16.1% (active); with SR leukemia it was -18.5% (active).

Take `COc1ccc(OC)c(/C=C/c2nc(SCc3ccccc3)n(-c3ccc(Cl)cc3)n2)c1`: the growth in the test with SN12C renal is 74.2%; in the test with UO-31 renal it was -48.7% (active); in the test with TK-10 renal, 105%; in the test on ACHN renal, 80.8%; with CAKI-1 renal it was 0.228% (active); in the test on CCRF-CEM leukemia, 24.2%. For the same compound, the growth in the test with MOLT-4 leukemia is 30.4%; with SR leukemia it was 19.5%.

In the case of `Cc1cn(C2CCCCO2)c(=O)nc1NO` (configuration not stated), the growth was 103% in the test with SN12C renal; 101% in the test with UO-31 renal; 103% in the test on TK-10 renal; 110% with ACHN renal; 108% in the test with CAKI-1 renal; 102% with CCRF-CEM leukemia. The results for the growth with MOLT-4 leukemia and in the test on SR leukemia were 99.1% and 116%, respectively.

On to `N#Cc1cccc(OCc2nc(N)nc(N)c2-c2ccc(Cl)c(Cl)c2)c1`, for which the growth with SN12C renal was 33.3%; with UO-31 renal it was 33.6%; in the test with TK-10 renal, 46.1%; in the test with ACHN renal it was 17.7%; with CAKI-1 renal, 10.5%; with A498 renal, 53.5%. Besides, the growth in the test with MOLT-4 leukemia was 32.7%; in the test on SR leukemia it was 18.1%.

On to `C#Cc1ccc(-n2c(/C=C/c3ccc(Cl)c(F)c3)nc3ncccc3c2=O)cc1`, for which the growth in the test on SN12C renal was -4.94% (active); with UO-31 renal it was -82.5% (active); in the test on TK-10 renal it was -44.6% (active); in the test with ACHN renal, 0.478% (active); in the test with CAKI-1 renal, -14.2% (active); in the test with A498 renal it was -39% (active). Besides, the growth in the test on MOLT-4 leukemia was -18.6% (active); in the test on SR leukemia it was -25.2% (active).

On to `CN(C)CCNC(=O)c1cccn2c(=O)c3cc4ccccc4cc3nc12`, for which the growth in the test on SN12C renal was 7.89% (active); in the test on UO-31 renal, 18.2%; in the test on TK-10 renal, -29% (active); in the test on ACHN renal, 14.7%; in the test on CAKI-1 renal, -2.45% (active); in the test on A498 renal it was -56.7% (active). Besides, the growth in the test with MOLT-4 leukemia is -27.2% (active); with SR leukemia, -29.9% (active).

For the compound `O=S(=O)(NCCCNc1nccc(-c2c(-c3ccc(F)cc3)nc3sccn23)n1)c1ccc(F)cc1`, the growth was 52.3% in the test with SN12C renal; 3.14% (active) with UO-31 renal; 38.3% with TK-10 renal; 30.8% with ACHN renal; 29.9% in the test with CAKI-1 renal; 56.3% in the test on A498 renal. In addition, the figures for the growth in the test with MOLT-4 leukemia and in the test on SR leukemia were 22.6% and 25.5%, respectively.

`COc1ccc(/C(=C2/O[C@@H]([C@H]3COC(C)(C)O3)[C@H]3OC(C)(C)O[C@@H]23)c2cc(OC)c(OC)c(OC)c2)cc1O`: the growth with SN12C renal was 84.5%; in the test with UO-31 renal, 123%; in the test with TK-10 renal it was 117%; in the test with ACHN renal, 49.5%; with CAKI-1 renal, 111%; in the test with CCRF-CEM leukemia it was 60.8%. Also, the growth in the test on MOLT-4 leukemia is 60.5%; in the test with SR leukemia it was -13.6% (active).

For the compound `Cc1cc(Cc2cc(C)c(O)c(C)c2)cc(C)c1O`, the growth in the test with SN12C renal was 65.3%; with UO-31 renal, 61.2%; in the test with TK-10 renal, 77.5%; in the test on ACHN renal, 72.1%; in the test on CAKI-1 renal it was 42.8%; in the test with A498 renal it was 97.5%. Besides, the values for the growth in the test on MOLT-4 leukemia and with SR leukemia were 22.8% and 25.1%, respectively.

For `N=C(N)c1ccc(-c2ccc(-c3ccccc3)o2)nc1`, the growth in the test with SN12C renal is 86.6%; with UO-31 renal, 65.7%; with TK-10 renal it was 111%; in the test on ACHN renal, 92.4%; in the test on CAKI-1 renal, 83.8%; with A498 renal, 45.7%. Further, the growth with MOLT-4 leukemia is 60%; in the test on SR leukemia, 55.6%.

For the compound `c1ccc(CO[C@H]2CO[C@H]3[C@@H]2OC[C@H]3OCc2ccccc2)cc1`, the growth was 102% in the test with SN12C renal; 72.1% in the test on UO-31 renal; 101% with TK-10 renal; 101% in the test with ACHN renal; 110% in the test with A498 renal; 99.2% in the test with CCRF-CEM leukemia. Further, the growth in the test on MOLT-4 leukemia is 95.2%; in the test with SR leukemia it was 94.6%.
